Source: PubChem BioAssay
Compounds with a hit are over-represented: about 1.2% of the library has one in this group of screens.
RGS16-Gao HTS = regulators of human RGS16-Galphao interaction | actives 0.38% (n = 220,000) | O15492+P09471 | binding response (% of control), % at 10 µM | bead-based flow cytometry RGS16-Galphao binding, fluorescence; actives lie on both sides;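 note: Galphao activated by GDP with aluminum fluoride before binding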
Target sequence (O15492 whole entry, looked up): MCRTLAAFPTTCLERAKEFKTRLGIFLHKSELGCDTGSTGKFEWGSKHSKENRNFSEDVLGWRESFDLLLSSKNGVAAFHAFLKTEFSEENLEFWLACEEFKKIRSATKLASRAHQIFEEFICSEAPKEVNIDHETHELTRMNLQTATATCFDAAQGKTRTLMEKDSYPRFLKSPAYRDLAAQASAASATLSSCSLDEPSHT
Target sequence (P09471 whole entry, looked up): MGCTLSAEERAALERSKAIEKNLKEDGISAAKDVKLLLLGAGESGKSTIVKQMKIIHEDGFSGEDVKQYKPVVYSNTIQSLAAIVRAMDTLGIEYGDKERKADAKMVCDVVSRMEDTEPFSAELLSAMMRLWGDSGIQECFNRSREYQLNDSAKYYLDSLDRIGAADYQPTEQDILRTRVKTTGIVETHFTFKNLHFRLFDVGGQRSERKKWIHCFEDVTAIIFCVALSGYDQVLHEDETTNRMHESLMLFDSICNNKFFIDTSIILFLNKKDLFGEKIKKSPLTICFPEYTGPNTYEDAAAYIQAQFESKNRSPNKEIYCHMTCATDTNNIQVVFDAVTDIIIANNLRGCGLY
RGS7-Gao reg = regulators of human RGS7-Galphao interaction; actives 0.35% (n = 220,000); Multiplexed bead flow cytometry, RGS7-Galphao binding; actives lie on both sides; AID 1439; P09471; binding response (% of control), % at 10 µM; in the data active = binding response below about 49% or above about 150%; inconclusive = no clear call, values can overlap the other calls; inactive = in between;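 note: fluorescent Galphao held in activated GDP-AlF4 state binding bead-coupled RGS7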
Target sequence (P09471 whole entry, looked up): as above
Avidin bead fluor = avidin bead compound fluorescence profile | Avidin beads, compound fluorescence 488/530 nm, flow cytometry; active compounds read high | fluorescence (KMESF) at 10 µM | actives 0.38% (n = 220,000) | AID 1775; in the data active = fluorescence above about 47
RGS8-Gao = modulates binding of RGS8 to human Galphao. AID 1423. response (percent of control binding), % at 10 µM. multiplexed bead flow cytometry; actives lie on both sides. actives 0.34% (n = 220,000). P09471; in the data active = response below about 60% or above about 140%; inactive = in between;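 note: Galphao activated as the GDP aluminium fluoride complex binding bead-coupled RGS8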
RGS4-Gao reg = human RGS4-Galphao interaction regulation; Multiplexed bead flow cytometry, RGS4-Galphao binding; actives lie on both sides; AID 1415; binding response (% of control), % at 10 µM; actives 0.33% (n = 220,000); P09471; in the data active = binding response below about 49% or above about 150%; inactive = in between;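 note: fluorescent Galphao activated with aluminum fluoride binding bead-coupled RGS4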
GSH fluor = compound fluoresces at 488/530 nm on GSH beads; actives 0.25% (n = 190,000); GSH beads flow cytometry, compound fluorescence 488/530 nm; active compounds read high; fluorescence (KMESF) at 10 µM; AID 1776; in the data active = fluorescence above about 89;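 note: glutathione beads carrying GST-tagged Bcl family fusion proteins plus one bare bead set; values are compound well signal with DMSO vehicle wells as background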
RGS4-Gao HTS = modulates binding between human RGS4 and Galphao | RGS4–Galpha-o binding response, % at 10 µM | shares compounds with RGS16-Gao HTS | actives 99% (n = 1,600) | multiplexed bead flow cytometry, RGS–Galpha-o binding | AID 1504;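 note: fluorescently labeled Galpha-o bound to GDP with aluminium fluoride binding biotinylated RGS beads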
Avidin counter = counter-screen: compounds disrupting biotin binding to avidin beads. shares compounds with RGS16-Gao HTS. streptavidin beads, fluorescein-biotin binding, flow cytometry. inhibition, % at 10 µM. 1,700 tested, under 10 active. AID 1783;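 active = inhibition above 50%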;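 note: median green fluorescence of gated singlet beads compared with DMSO control wells; 0% = DMSO wells and 100% = complete loss of bead fluorescence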
RGS8-Gao single = confirmation of regulators of human RGS8-Galphao interaction; shares compounds with RGS16-Gao HTS; actives 3% (n = 1,700); binding response (% of control), % at 10 µM; bead-based flow cytometry RGS8-Galphao binding, fluorescence; actives lie on both sides; AID 1836; in the data active = binding response below about 72% or above about 130%; inactive = in between;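 note: Galphao activated as GDP AlF4 complex before binding bead RGS8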
RGS7-Gao confirm = RGS7-Galphao interaction regulation, single point confirmation; shares compounds with RGS16-Gao HTS; bead-based flow cytometry RGS7-Galphao binding; actives lie on both sides; response (percent of control binding), % at 10 µM; actives 7.8% (n = 1,700); in the data active = response below about 75% or above about 130%; inactive = in between;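 note: fluorescent Galphao activated with GDP and aluminum fluoride binding bead-coupled RGS7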
RGS16-Gao single = RGS16-Galphao interaction regulation, single point confirmation. shares compounds with RGS16-Gao HTS. bead-based flow cytometry, RGS16-Galphao binding; actives lie on both sides. response (% of control binding), % at 10 µM. actives 4% (n = 1,700). AID 1838; in the data active = response below about 74% or above about 130%; inactive = in between;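 note: Galphao activated as the GDP aluminium fluoride complex binding bead-coupled RGS16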
RGS4-Gao confirm = confirmation of regulators of human RGS4-Galphao interaction | shares compounds with RGS16-Gao HTS | RGS4-Galphao binding, multiplexed bead flow cytometry; actives lie on both sides | binding response (% of control), % at 10 µM | actives 4% (n = 1,700); in the data active = binding response below about 74% or above about 130%; inactive = in between
RGS19-Gao conf = RGS19-Galphao interaction regulation, single point confirmation. response (percent of control binding), % at 10 µM. bead-based flow cytometry RGS19-Galphao binding; actives lie on both sides. actives 5% (n = 1,700). shares compounds with RGS16-Gao HTS; in the data active = response below about 50% or above about 160%; inactive = in between;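 note: 100% = no compound control and 0% = blank background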
The depositor's hits bear a star; ? = inconclusive; / = no result given; + = active, no number; [ ] = dose if it differs, or a comment. Unless noted, the rule behind the calls is not given here.

SMILES	RGS16-Gao HTS	RGS7-Gao reg	Avidin bead fluor	RGS8-Gao	RGS4-Gao reg	GSH fluor	RGS4-Gao HTS	Avidin counter	RGS8-Gao single	RGS7-Gao confirm	RGS16-Gao single	RGS4-Gao confirm	RGS19-Gao conf
COc1cccc(N2CCN(CC(=O)NCc3cccs3)CC2)c1	/	/	/	/	/	18	/	0	102	99	100	99	99
CC(C)=NOc1cc(NC(=O)CCl)cc([N+](=O)[O-])c1	106	100	4	102	101	13	/	/	/	/	/	/	/
CC(=O)c1ccc(-c2nnc(CCC(=O)N(C)Cc3c(C)nc4ccccn34)o2)s1	103	106	6	103	104	19	/	/	/	/	/	/	/
Cc1ccccc1-n1sc2cc(F)ccc2c1=O	4.8*	104	2	37*	90	7	90*	/	/	/	/	/	/
CCn1c(=O)n(CC(=O)NC2CCCC(C)C2C)c(=O)c2ccccc21 (stereo not drawn)	178	198*[activator]	99*	115	119	38	119*	/	/	/	/	/	/
COc1ccc2c(CC(=O)OCC(=O)c3ccccc3OC)coc2c1	99	99	9	102	99	12	/	/	/	/	/	/	/
Cc1ccc2oc(C(=O)NCc3ccc4c(c3)OCO4)c(C)c2c1	100	100	7	101	101	10	/	/	/	/	/	/	/
CNC(=O)Nc1ccccc1C(=O)Nc1ccccc1	97	?	7	99	99	/	/	/	/	/	/	/	/
CCCCc1ccc(NC(=O)CN2NS(=O)(=O)c3ccccc3C2=O)cc1	-6.9*	88	5	81	87	12	87*	/	/	/	/	/	/
C=CCn1c(=O)c(C(=O)Nc2ccccc2S(N)(=O)=O)c(O)c2ccccc21	110	100	10	107	102	10	/	/	/	/	/	/	/
C[C@H](NC(=O)c1nc[nH]c1C(=O)N[C@H](C)c1ccccc1)C(=O)OC(C)(C)C	16*	17*	1	21*	25*	18	/	0	114	119	122	114	106
S=c1[nH]nc(-c2ccc(Cl)cc2)n1/N=C/C=C/c1ccco1	97	?	7	96	99	/	/	/	/	/	/	/	/
CC(NC(=O)COC(=O)C1CSC2(C)CCC(=O)N12)C12CC3CC(CC(C3)C1)C2 (stereo not drawn)	102	103	9	103	102	16	/	/	/	/	/	/	/
CCOC(=O)Cc1csc(NC(=O)CSc2nnc(-c3ccc(C)cc3)o2)n1	104	98	7	99	96	36	/	/	/	/	/	/	/
CCOC(=O)C(CSCc1ccccc1)NC(=O)OC(C)(C)C (stereo not drawn)	-920*	98	2	98	93	57	93*	/	/	/	/	/	/
CNC(=O)c1cccc2cccc(Sc3ccccc3C(=O)O)c12	99	?	3	100	103	/	/	/	/	/	/	/	/
O=C1/C(=C/c2cccnc2)SC(=S)N1c1ccc(F)cc1	178*[activator]	108	15	116	109	3	109*	-1	102	103	101	102	98
Cc1ccc(-c2csc3nnc(SCC(=O)Nc4nsc(-c5ccccc5)n4)n23)cc1	/	/	/	/	/	34	/	0	100	99	99	101	95
O=[N+]([O-])c1ccc(/C=N/Nc2nc(N3CCOCC3)nc(N3CCOCC3)n2)cc1	105	99	10	101	102	24	/	/	/	/	/	/	/
CC(C)C(=O)N(Cc1ccccc1)c1ccccn1	244*[activator]	208*[activator]	116*	113	251*[activator]	38	/	-2	102	98	100	100	100
CC(=O)c1cccc(NC(=O)NCCc2c[nH]c3ccccc23)c1	88	?	7	96	89	/	/	/	/	/	/	/	/
O=C1c2cccc3c(O)ccc(c23)C(=O)N1Cc1ccccc1	186*[activator]	164*[activator]	81*	116	181*[activator]	162*	/	2	126*[activator]	264*[activator]	203*[activator]	204*[activator]	219*[activator]
COc1cccc(/C=C/C(=O)N2CCN(c3n[nH]c(=O)[nH]c3=O)CC2)c1OC	100	102	5	102	100	10	/	/	/	/	/	/	/
O=C(COc1ccc2ccccc2c1)NCCc1ccc2c(c1)OCCO2	113*[activator]	99	8	106*[activator]	31*	13	/	-2	108	110	107	109	110
NC(=NC1CCCCC1)c1ccc(Cl)cc1	101	195*[activator]	42	90	117	14	117*	2	103	97	102	101	118
SMILES	RGS16-Gao HTS	RGS7-Gao reg	Avidin bead fluor	RGS8-Gao	RGS4-Gao reg	GSH fluor	RGS4-Gao HTS	Avidin counter	RGS8-Gao single	RGS7-Gao confirm	RGS16-Gao single	RGS4-Gao confirm	RGS19-Gao conf
Cc1cccc2sc(NC(=O)C3CCCO3)nc12 (stereo not drawn)	105	99	33	102	101	25	/	/	/	/	/	/	/
COc1ccc(NC(=O)NCCCN2CCN(c3cc(C)ccc3C)CC2)cc1	101	100	6	103	105	17	/	/	/	/	/	/	/
CCCC(=O)OC(C(=O)Nc1cc(C(F)(F)F)ccc1Cl)c1ccccc1 (stereo not drawn)	241*[activator]	107	15	122	107	8	107*	0	104	103	101	102	97
CC(/C=C1\SC(=O)N(CCCC(=O)O)C1=O)=C\c1ccccc1	83	160*[activator]	2	132	165*[activator]	13	/	-1	101	98	97	98	104
Cn1c(SCC(=O)N/N=C/C=C/c2ccccc2[N+](=O)[O-])nc2ccccc21	97	101	28	100	100	10	/	/	/	/	/	/	/
CCOC(=O)NC(=O)C(=CNc1ccc(C)cc1)C(=O)NC(=O)OCC	104	100	3	102	100	7	/	/	/	/	/	/	/
